Assay results reported in PubChem BioAssay (EPA / NIEHS).
Records with an inconclusive call do not appear. Activity calls are given as the source filed them. The calls were made as follows: active = hit-call score of the fitted dose curve at least 0.9, where 1 is the maximum; inconclusive = response in the unintended direction; inactive = score below 0.9.

Each compound was assayed against Nuclear receptor subfamily 1 group I member 2 (Homo sapiens) (UniProt O75469) (assay: ATG_PXR_TRANS: Attagene TRANS-FACTORIAL HepG2 Assay for human Pregnane X Receptor (PXR) (AID 2283008)).
Chain of Nuclear receptor subfamily 1 group I member 2 (Homo sapiens) (O75469 whole entry, looked up): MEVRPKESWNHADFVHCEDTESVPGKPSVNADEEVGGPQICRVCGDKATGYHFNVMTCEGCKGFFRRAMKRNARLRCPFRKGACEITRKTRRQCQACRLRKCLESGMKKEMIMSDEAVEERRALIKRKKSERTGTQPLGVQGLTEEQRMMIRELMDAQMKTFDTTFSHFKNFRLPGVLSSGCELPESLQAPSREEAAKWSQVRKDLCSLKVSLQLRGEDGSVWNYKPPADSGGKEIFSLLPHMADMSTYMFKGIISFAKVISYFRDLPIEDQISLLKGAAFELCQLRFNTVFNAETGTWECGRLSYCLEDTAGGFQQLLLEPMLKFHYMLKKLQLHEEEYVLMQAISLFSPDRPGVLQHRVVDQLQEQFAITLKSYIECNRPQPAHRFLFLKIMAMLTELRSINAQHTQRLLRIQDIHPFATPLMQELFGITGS
Description: ATG_TRANS is a cell-based, multiplexed-readout assay that uses HepG2, a human liver cell line, with measurements taken at 24 hours after chemical dosing in a 24-well plate.ATG_PXR_TRANS is one of 30 assay component(s) measured or calculated from the ATG_TRANS assay. It is designed to make measurements of mRNA induction, a form of inducible reporter, as detected with fluorescence intensity signals by Reverse transcription polymerase chain reaction (RT-PCR) and Capillary electrophoresis technology.Data from the assay component ATG_PXR_TRANS was analyzed into 1 assay endpoint. This assay endpoint, ATG_PXR_TRANS, was analyzed in the positive analysis fitting direction relative to DMSO as the negative control and baseline of activity. Using a type of inducible reporter, measures of mRNA for gain-of-signal activity can be used to understand the reporter gene at the transcription factor-level as they relate to the gene NR1I2. Furthermore, this assay endpoint can be referred to as a primary readout, because this assay has produced multiple assay endpoints where this one serves a reporter gene function. To generalize the intended target to other relatable targets, this assay endpoint is annotated to the nuclear receptor intended target family, where the subfamily is non-steroidal.
Human liver HepG2 cells are transiently transfected with multiple reporter transcription units (MRTUs) in 6-well plates using FuGene 6 reagent (Roche; 3 ml FuGene/1 mg DNA). The MRTU constructs are regulated by a cis-regulating element (promoter). […] A major difference between the CIS and TRANS system is that in CIS activities of endogenous TFs are measured, whereas the TRANS assay evaluates changes in activities of exogenous, chimeric NR-Gal4 proteins. […] At the end of 24 hour incubation, total RNA was isolated using TriZol reagent (Invitrogen). The isolated RNA is then reverse-transcribed using oligo(dT) primer and Mo-MLV reverse transcriptase (Invitrogen) with DNAse I (Ambion) treatment for 30 min. The one-tenth of the produced cDNA was amplified by PCR using Taq DNA polymerase (Invitrogen) and two reporter sequence-specific primers. The PCR products were fluorescently labeled by primer extension with 6-arboxyfluorescein (6-FAM) 5'-labeled reporter sequence-specific primer (2 min at 95 C, 20 s at 68 C and 10 min at 72 C) and these products were digested with 5U of HpaI (New England Biolabs) for 2h at 37 C. The fragments were purified using Qiaquick PCR columns (Qiagen), analyzed on an ABI 3130xL genetic analyzer (Applied Biosystems) with peak positions identified by using a set of X-rhodamine (ROX)-labeled MapMarker1000 molecular weight standards (BioVentures). The raw capillary electrophoresis data was processed using Attagraph software (Attagene).
With `O=C(O)c1cccc(N(Cc2cccnc2)c2ccc(OC(F)F)c(OC(F)F)c2)c1` the AC50 was 11.1 µM (active).
In the case of `Fc1ccccc1[C@@H](F)COC1CCC(Nc2ncnc3[nH]ncc23)CC1` (stereo not given in full), the outcome is reported as “inactive”.
For `Nc1ccc(Nc2ccccc2)cc1`, the outcome was “inactive”.
For `COc1ccc2sc(C(=O)Nc3nnn[nH]3)c(OC(C)C)c2c1`, the outcome was “inactive”.
For `CC(C)c1cccc(C(C)C)c1N1C(=O)c2ccc(O)cc2C1=O`, the AC50 was 0.242 µM (active).
`CN(C)c1ccc(Cc2ccc(N(C)C)cc2)cc1` was tested, and the outcome was “inactive”.
For `CC(C)=CCCC(C)CCO` (stereo not given), the outcome was “inactive”.
For `O=P(OC(CCl)CCl)(OC(CCl)CCl)OC(CCl)CCl`, the AC50 was 0.377 µM (active).
With `CNS(=O)(=O)c1cc(C(=O)N2CCC(CCN3C4CCC3CC(n3c(C)nc5ccccc53)C4)(c3cccc(F)c3)CC2)c(Cl)cc1F` (stereo not given) the AC50 was 0.779 µM (active).
In the case of `Cn1c(=O)cc(Oc2ccc(F)cc2F)c2cnc(NCC(C)(C)O)nc21`, the outcome is reported as “inactive”.
With `COC(=O)c1ccccc1O` the AC50 was 24.9 µM (active).
`C1=CCCC=CCCC=CCC1` was tested, and the AC50 was 56.5 µM (active).
For `O=C1CCCCCN1`, the outcome was “inactive”.
For `CCCCC(CC)COC(=O)CCCCCCCCC(=O)OCC(CC)CCCC` (stereo not given), the outcome was “inactive”.
For `Cc1[nH]cnc1C[C@H]1CCc2c(C)c3ccccc3n2C1=O`, the outcome was “inactive”.
With `CC/C(=C\C(=N/O)C(N)=O)C(C)[N+](=O)[O-]` (stereo not given) the outcome was “inactive”.
For `O=C1OC(=O)C2C3C=CC(C3)C12` (stereo not given), the outcome was “inactive”.
With `CC(O)CN(CCN(CC(C)O)CC(C)O)CC(C)O` (stereo not given) the outcome was “inactive”.
With `Cn1c(=O)c2c(ncn2C)n(C)c1=O` the outcome was “inactive”.
For `CC(=O)OC[C@H]1O[C@@](COC(C)=O)(O[C@H]2O[C@H](COC(C)=O)[C@@H](OC(C)=O)[C@H](OC(C)=O)[C@H]2OC(C)=O)[C@@H](OC(C)=O)[C@@H]1OC(C)=O`, the outcome was “inactive”.
With `COc1ccc(/C=C/S(=O)(=O)NC(=O)c2ccc(C)cc2Cl)cc1` the outcome was “inactive”.
`COc1cccc(-c2ccc(/C=C\CN3CCCCCC3)cc2Cl)c1` was tested, and the AC50 was 4.81 µM (active).
For `O=c1[nH]c2ccc(S(=O)CCN3CCC(Cc4ccc(F)cc4)CC3)cc2o1` (stereo not given), the AC50 was 6.22 µM (active).
For `CCOC(=O)c1ccc(C2CCC(NC[C@H](O)COc3ccc(O)c(NS(C)(=O)=O)c3)CC2)cc1` (stereo not given in full), the AC50 was 33 µM (active).
For `CC(C)=CCC/C(C)=C\CO`, the AC50 was 8.73 µM (active).
In the case of `COc1ccc(-n2nc(C(F)F)cc2-c2ccc(S(C)=O)cc2)cc1` (stereo not given), the outcome is reported as “inactive”.
For `O=C(CCCCCCCCc1cccnc1)N1CCC(C=C(c2ccccc2)c2ccccc2)CC1`, the AC50 was 1.08 µM (active).
With `CCN(C(=O)c1cc(C)cc(OC[C@H](C)Nc2ccncc2)c1)C(C)C` the AC50 was 7.38 µM (active).
For `CC(C)CCO`, the outcome was “inactive”.
In the case of `CCn1nc(Cc2ccccc2)cc1C1CCN(C[C@H]2C[C@H](N(C)[C@@H](C(=O)O)C(C)C)C[C@@H]2c2cccc(F)c2)CC1`, the outcome is reported as “inactive”.
`Cc1ccc(C)c(O)c1` was tested, and the outcome was “inactive”.
`CC1=CC(=O)CC(C)(C)C1` was tested, and the outcome was “inactive”.
With `CC[C@H](C)C(=O)O[C@H]1C[C@@H](C)C=C2C=C[C@H](C)[C@H](CC[C@@H]3C[C@@H](O)CC(=O)O3)[C@H]21` the AC50 was 2.51 µM (active).
In the case of `NC(=O)NO`, the outcome is reported as “inactive”.
With `CCCCCCCCO` the outcome was “inactive”.
With `C1N2CN3CN1CN(C2)C3` the outcome was “inactive”.
`CC(C)CC(C)(O)C#CC(C)(O)CC(C)C` (stereo not given) was tested, and the AC50 was 11.9 µM (active).
In the case of `Cc1ccc(N)cc1O`, the outcome is reported as “inactive”.
`CC(C)(O)c1coc(S(=O)(=O)NC(=O)Nc2c3c(cc4c2CCC4)CCC3)c1` was tested, and the AC50 was 19.3 µM (active).
With `CCCCCCCCCCCCc1ccccc1` the outcome was “inactive”.
